Molecules are shown by their SMILES. Records with an inconclusive call do not appear. Active and inactive are the calls of the source. Unless noted, calls follow the shape of the dose curve; as a rule, active = well fitted curve in the direction sought with a large enough effect in the repeat runs; inconclusive = weak or mixed curves; inactive = no such curve, though single readings can be large; an effect the other way counts as inactive or inconclusive.

Experiment [1] can be described thus: qHTS assay to identify aromatase inhibitors - cell viability counter screen (AID 743084).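 Also: cells stimulated with testosterone during compound exposure; nearly all actives have a fitted effect of over 55% in size.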 Background: In qHTS, concentration-response curves come from the screen itself.
In experiment [2] the target is Aryl hydrocarbon receptor (Homo sapiens) (UniProt P35869). The experiment in a line: qHTS assay to identify small molecule that activate the aryl hydrocarbon receptor (AhR) signaling pathway (AID 743085). Also: nearly all actives have a fitted effect of over 15% in size. Also: potency is read from the fitted curve at half-maximal effect.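 As to activation: HG2L7.5c1 human HepG2 liver cells with stably integrated DRE-driven firefly reporter; series mostly up to about 70 µM.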 In outline:
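AhR agonist activity is inferred from enhanced light output of a DRE-controlled firefly luciferase reporter in HepG2 cells, measured with ONE-Glo following 24 h treatment at 37C.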

Experiment [3] can be described thus: qHTS assay to identify small molecule that activate the aryl hydrocarbon receptor (AhR) signaling pathway - cell viability counter screen (AID 743086).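 Also: HepG2 liver cells carrying the AhR DRE luciferase reporter; series mostly up to about 70 µM; nearly all actives have a fitted effect of over 45% in size.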 A digest of the protocol:
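Cytotoxicity counter screen: CellTiter-Fluor signal (30 min, 37 C) in 4000 HepG2 cells/well carrying the DRE-luciferase reporter, following 24 h compound exposure at 37 C.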

In experiment [4] the target is Peroxisome proliferator-activated receptor gamma (Homo sapiens) (UniProt P37231). The experiment can be described thus: qHTS assay to identify small molecule agonists of the peroxisome proliferator-activated receptor gamma (PPARg) signaling pathway (AID 743094; active = well fitted activation curve with a large enough effect in the signal ratio in the repeat runs, not every such curve was filed as active; the % refers to the signal ratio; also: potency is read from the fitted curve at half-maximal effect). A digest of the protocol: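 Cell-based bla reporter, HEK293H background, PPARg-driven UAS. Pre-incubation 5 h, 37C, 5% CO2. Compound 17 h, 37C. Substrate 1 h RT; fluorescence.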
Peroxisome proliferator-activated receptor gamma (Homo sapiens), sequence (P37231 whole entry, looked up): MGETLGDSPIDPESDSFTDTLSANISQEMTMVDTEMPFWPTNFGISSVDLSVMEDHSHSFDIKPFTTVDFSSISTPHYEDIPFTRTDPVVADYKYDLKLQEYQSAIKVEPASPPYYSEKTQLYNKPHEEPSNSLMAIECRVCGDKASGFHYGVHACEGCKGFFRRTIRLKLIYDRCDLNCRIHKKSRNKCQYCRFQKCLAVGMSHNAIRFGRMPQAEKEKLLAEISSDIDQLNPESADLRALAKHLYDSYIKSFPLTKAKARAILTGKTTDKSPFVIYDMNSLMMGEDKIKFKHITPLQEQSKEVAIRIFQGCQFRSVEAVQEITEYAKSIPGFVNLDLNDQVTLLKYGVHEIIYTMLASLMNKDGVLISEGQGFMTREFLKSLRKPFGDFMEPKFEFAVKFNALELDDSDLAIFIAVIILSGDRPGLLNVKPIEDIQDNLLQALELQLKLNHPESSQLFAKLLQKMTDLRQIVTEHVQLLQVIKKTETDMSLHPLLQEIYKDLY

The nature of experiment [5]: qHTS assay to identify small molecule antagonists of the peroxisome proliferator-activated receptor gamma (PPARg) signaling pathway - cell viability counter screen (AID 743194). Also: nearly all actives have a fitted effect of over 55% in size. In outline: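 Viability was measured as CellTiter-Glo luminescence in GeneBLAzer PPARg UAS-bla HEK293H cells. These cells had been exposed 17 h at 37 C to compounds together with rosiglitazone at 50 nM final, with the beta-lactamase readout taken in the same wells.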

Experiment [6] can be described thus: qHTS assay for small molecule agonists of the antioxidant response element (ARE) signaling pathway (AID 743202; active = well fitted activation curve with a large enough effect in the signal ratio in the repeat runs, not every such curve was filed as active; the % refers to the signal ratio). A digest of the protocol: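 Beta-lactamase reporter activity, read as fluorescence intensity, reflects ARE/Nrf2 pathway induction in HepG2 cells after 16 h compound exposure at 37 C; substrate loading was 2 h at room temperature.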
A short description of experiment [7]: qHTS assay for small molecule agonists of the antioxidant response element (ARE) signaling pathway - cell viability counter screen (AID 743203; calls by dose curve; also: nearly all actives have a fitted effect of over 55% in size). A digest of the protocol:
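Measured in the same wells as the beta-lactamase ARE reporter, this read-out is CellTiter-Glo luminescence from HepG2 ARE-bla cells given compounds for 16 hrs.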

Experiment [8] in a line: qHTS assay for small molecule activators of the heat shock response signaling pathway - cell viability counter screen (AID 743209). Also: nearly all actives have a fitted effect of over 50% in size. In outline: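 Same-well multiplex: after 2.5 h room-temperature incubation with LiveBLAzer B/G substrate and fluorescence reading, CellTiter-Glo reagent was added to HSE-bla HeLa cells that had received compound for 5 h at 37 C; luminescence read after 30 min.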

The nature of experiment [9]: qHTS assay for small molecule activators of the heat shock response signaling pathway (AID 743210; active = well fitted activation curve with a large enough effect in the signal ratio in the repeat runs, with a control signal flat, not every such curve was filed as active; the % refers to the signal ratio;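 also: HeLa cells with beta-lactamase reporter driven by heat shock elements; series mostly up to about 63 µM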). In outline: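 Fluorescence from a cleaved B/G FRET substrate (2.5 h, room temp) reports HSE-driven beta-lactamase in HeLa cells treated 5 h at 37 C with DMSO-dissolved compounds.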
The target of experiment [10] is Peroxisome proliferator-activated receptor gamma (Homo sapiens) (UniProt P37231). The experiment can be described thus: qHTS assay to identify small molecule antagonists of the peroxisome proliferator-activated receptor gamma (PPARg) signaling pathway (AID 743191; calls by dose curve; also: nearly all actives have a fitted effect of over 30% in size; also: potency is read from the fitted curve at half-maximal effect). A digest of the protocol:
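Beta-lactamase reporter under UAS control in HEK293H PPARg-bla cells; compound treatment 17 h at 37C. Read-out: fluorescence intensity after 1 h room-temperature incubation with LiveBLAzer B/G FRET substrate.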

Aryl hydrocarbon receptor (Homo sapiens), sequence (P35869 whole entry, looked up): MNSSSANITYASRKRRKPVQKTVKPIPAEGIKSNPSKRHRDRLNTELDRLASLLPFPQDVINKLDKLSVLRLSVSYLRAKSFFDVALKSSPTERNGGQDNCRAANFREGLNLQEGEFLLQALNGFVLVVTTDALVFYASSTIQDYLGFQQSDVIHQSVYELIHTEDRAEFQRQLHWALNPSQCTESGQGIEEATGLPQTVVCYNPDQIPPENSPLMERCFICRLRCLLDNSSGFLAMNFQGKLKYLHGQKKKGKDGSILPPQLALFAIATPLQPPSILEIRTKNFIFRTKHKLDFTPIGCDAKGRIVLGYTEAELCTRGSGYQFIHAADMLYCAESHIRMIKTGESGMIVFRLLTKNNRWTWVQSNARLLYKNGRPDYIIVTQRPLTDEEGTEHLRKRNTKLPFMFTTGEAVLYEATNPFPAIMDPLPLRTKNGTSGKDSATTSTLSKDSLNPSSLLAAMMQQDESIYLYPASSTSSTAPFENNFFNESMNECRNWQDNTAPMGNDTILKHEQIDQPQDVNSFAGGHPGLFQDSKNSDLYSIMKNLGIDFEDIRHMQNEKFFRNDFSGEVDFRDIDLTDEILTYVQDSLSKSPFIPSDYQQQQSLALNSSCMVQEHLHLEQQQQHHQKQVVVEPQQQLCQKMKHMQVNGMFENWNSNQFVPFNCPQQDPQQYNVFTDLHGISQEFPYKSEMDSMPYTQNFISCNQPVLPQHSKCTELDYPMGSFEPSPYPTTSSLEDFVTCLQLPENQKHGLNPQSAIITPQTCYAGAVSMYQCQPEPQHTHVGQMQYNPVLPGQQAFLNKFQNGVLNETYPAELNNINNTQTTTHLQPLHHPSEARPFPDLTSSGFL

On to `CN(CC1(C)CCCO1)S(=O)(=O)c1ccc(Cl)c(S(N)(=O)=O)c1` (configuration not stated), for which the Potency result in experiment [1], in [2], in [4], in experiment [5], in [6] and in experiment [7] was “inactive” each time. Moreover, the Potency result in experiment [9] is “inactive”. Moreover, the outcome in experiment [3] and in experiment [8] was inactive.
`N#Cc1ccc(C(c2ccc(C#N)cc2)n2cncn2)cc1`: the Potency result in [1], in [2], in [4], in experiment [10], in [6] and in experiment [7] was “inactive” throughout. In addition, in experiment [9], the Potency entry is “inactive”. Also, the compound was called inactive in [3] and in experiment [8].
Turning to `CCN(CC)CC1CCCCN1CC(=O)N1c2ccccc2C(=O)Nc2cccnc21` (configuration not stated), the Potency entry in [1], in experiment [2], in experiment [4], in experiment [5], in experiment [6] and in experiment [7] was “inactive” throughout. Also, the result in [3] and in experiment [8] was inactive.
`CC(=O)OC1C2(C)CCC(C2)C1(C)C` (configuration not stated): the Potency result in experiment [1], in experiment [2], in experiment [4], in experiment [10], in [5] and in experiment [9] was “inactive” in each case. In addition, the result in experiment [3] and in experiment [8] was inactive.
Turning to `CCCc1c2oc(C(=O)O)cc(=O)c2cc2c(=O)cc(C(=O)O)n(CC)c12`, the Potency entry in [1], in [2], in experiment [4], in experiment [5], in [6] and in experiment [7] was “inactive” throughout. Besides, in experiment [9], the Potency result is “inactive”. Moreover, the compound was classed as inactive in experiment [3] and in experiment [8].
For `O=C(O)[C@@H]1CSCN1`, the Potency result in experiment [1], in experiment [2], in experiment [4], in experiment [5], in [6] and in experiment [7] was “inactive” each time. For the same compound, in [9], the Potency entry is “inactive”. The compound was called inactive in experiment [3] and in experiment [8].
Turning to `CC(=O)N[C@@H](CC(C)C)C(=O)O`, the Potency result in experiment [1], in experiment [2], in [4], in experiment [10], in experiment [6] and in [7] was “inactive” throughout. In addition, the Potency result in experiment [9] was “inactive”. Further, the outcome in experiment [3] and in [8] was inactive.
For the compound `CCCCOc1cc(C(=O)NCCN(CC)CC)c2ccccc2n1`, the Potency result in experiment [1], in experiment [2], in experiment [4], in experiment [10], in experiment [7] and in [9] was “inactive” throughout. Besides, the compound was called inactive in experiment [3].
As to `COc1cc(C)ccc1C(C)C`, the Potency result in experiment [1], in experiment [2], in experiment [4], in [5], in [6] and in experiment [7] was “inactive” each time. Also, the Potency result in experiment [9] is “inactive”. For the same compound, the compound was called inactive in experiment [3] and in experiment [8].
Take `OCCN(CCO)c1ccccc1`: the Potency entry in [1], in experiment [2], in experiment [4], in experiment [5], in experiment [6] and in [7] was “inactive” each time. Moreover, the Potency entry in experiment [9] was “inactive”. Further, the compound was classed as inactive in experiment [3] and in experiment [8].
On to `O=S(=O)(O)C(F)(F)F`, for which the Potency result in [1], in experiment [2], in experiment [4], in experiment [10], in experiment [5] and in experiment [9] was “inactive” in each case. The compound was classed as inactive in experiment [3] and in [8].
Take `CCN(CC)C(=O)N(CC)CC`: the Potency result in experiment [1], in [2], in experiment [4], in [10] and in experiment [9] was “inactive” in each case. Moreover, the compound was classed as inactive in experiment [3] and in experiment [8].
`COc1cc2c(cc1N)oc1ccccc12`: the Potency result in experiment [1], in [4], in experiment [10] and in experiment [6] was “inactive” each time. The Potency in experiment [2] was 31.3 µM (active). Moreover, the outcome in [3] and in experiment [8] was inactive.
For `CC1(C)O[C@@H]2C[C@H]3[C@@H]4CCC5=CC(=O)CC[C@]5(C)[C@@]4(F)[C@@H](O)C[C@]3(C)[C@]2(C(=O)CCl)O1`, the Potency result in experiment [1], in experiment [2], in experiment [4], in experiment [10] and in experiment [5] was “inactive” in each case. Also, the call in [3] and in experiment [8] was inactive.
For `CC(C)(CO)[C@@H](O)C(=O)NCCC(=O)O`, the Potency result in experiment [1], in experiment [2], in [4], in experiment [10], in [5] and in experiment [7] was “inactive” each time. Further, the Potency entry in experiment [9] was “inactive”. For the same compound, the compound was called inactive in experiment [3] and in experiment [8].
As for `CC1=C(O)C(=O)OC1C` (configuration not stated), the Potency result in experiment [1], in [2], in experiment [4], in experiment [5], in [6] and in experiment [7] was “inactive” each time. In addition, in [9], the Potency result is “inactive”. The compound was classed as inactive in [3] and in [8].
For `CC(C)S`, the Potency result in experiment [1], in experiment [2], in [4], in [10], in experiment [5] and in experiment [7] was “inactive” in each case. Further, in experiment [9], the Potency entry is “inactive”. The result in experiment [3] was inactive.
As for `C=C(C)C(=O)OCCOP(=O)(O)O`, the Potency result in experiment [1], in [2], in [4], in [5], in experiment [6] and in experiment [7] was “inactive” in each case. For the same compound, the outcome in experiment [3] and in [8] was inactive.
Regarding `CCCCCCCCc1ccc(S(=O)(=O)O)cc1`, the Potency result in experiment [1], in experiment [2], in [4], in [5], in [7] and in experiment [9] was “inactive” throughout. Moreover, the result in [3] was inactive. Besides, the Potency in experiment [10] is 43.3 µM (active).
In the case of `C[C@]12CCC(=O)C=C1CC[C@@H]1[C@@H]2CC[C@@]2(C)[C@H]1CC[C@]2(O)C(=O)CO`, the Potency entry in experiment [1], in experiment [2], in experiment [4], in [5], in [6] and in experiment [7] was “inactive” each time. Further, the Potency entry in experiment [9] was “inactive”. The compound was called inactive in experiment [3] and in experiment [8].
With `C1CSCCS1`, the Potency result in [1], in [2], in experiment [4], in experiment [10], in experiment [6] and in [7] was “inactive” in each case. Moreover, in experiment [9], the Potency entry was “inactive”. The call in experiment [3] and in experiment [8] was inactive.
With `CCN1CC(CCN2CCOCC2)C(c2ccccc2)(c2ccccc2)C1=O` (configuration not stated), the Potency result in [1], in [2], in [4], in experiment [10], in [5] and in experiment [7] was “inactive” in each case. In addition, in experiment [9], the Potency entry was “inactive”. Moreover, the compound was classed as inactive in experiment [3].
Consider `Clc1cccc(-c2cc(Cl)cc(Cl)c2)c1`, for which the Potency result in [1], in experiment [2], in experiment [4], in experiment [5], in [6] and in [7] was “inactive” each time. Moreover, in [3], the result was inactive.
In the case of `CC(=O)N(CC(O)CN(C(C)=O)c1c(I)c(C(=O)NCC(O)CO)c(I)c(C(=O)NCC(O)CO)c1I)c1c(I)c(C(=O)NCC(O)CO)c(I)c(C(=O)NCC(O)CO)c1I` (configuration not stated), the Potency result in experiment [1], in [2], in experiment [4], in experiment [10], in [6] and in experiment [7] was “inactive” in each case. For the same compound, the Potency entry in [9] was “inactive”. In experiment [3], the result was inactive.
On to `NCCC(O)(P(=O)(O)O)P(=O)(O)O`, for which the Potency entry in experiment [1], in [2], in experiment [4], in experiment [5], in [6] and in [9] was “inactive” throughout. Moreover, in [3], the outcome was inactive.
For the compound `CCCNC(C)(C)COC(=O)c1ccccc1`, the Potency result in experiment [1], in experiment [2], in experiment [5], in experiment [6] and in experiment [9] was “inactive” throughout. Also, the compound was classed as inactive in [3] and in [8]. The Potency in [4] is 338 nM (active).
As for `OCCN1CCN(CCO)CC1`, the Potency entry in experiment [1], in experiment [2], in experiment [4], in experiment [5], in experiment [6] and in experiment [7] was “inactive” throughout. For the same compound, in [9], the Potency entry is “inactive”. Moreover, in experiment [3], the call was inactive.
Consider `C[C@@H]1CN(c2c(F)c(F)c3c(=O)c(C(=O)O)cn(C4CC4)c3c2F)C[C@H](C)N1`, for which the Potency entry in experiment [1], in experiment [2], in experiment [4], in experiment [5], in experiment [7] and in experiment [9] was “inactive” in each case. Besides, the outcome in experiment [3] and in [8] was inactive.
Take `CCOC(=O)c1ccccc1O`: the Potency result in experiment [1], in experiment [2], in experiment [4], in [5], in experiment [7] and in experiment [9] was “inactive” in each case. Moreover, the compound was called inactive in experiment [3] and in experiment [8].

Values taken from PubChem BioAssay (Tox21).
